Experimental findings from PubChem BioAssay are described below.

The nature of test [1]: rapamycin-like changes in RPL19A-GFP expression – cell-based, S. cerevisiae, multiplex flow cytometry, primary screen (AID 1862).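 Further: lower values mimic rapamycin by blocking the RPL19A rise seen in DMSO cells.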 The following applies: S. cerevisiae RPL19A-GFP strain, flow cytometry fluorescence, 3 h; at 10 µM; stronger effect = lower value. In general terms: Flow cytometry measures light scatter and fluorescence of single cells or particles in a stream.
Test [2] can be described thus: TOR pathway GLN3 branch reporter MEP2-GFP changes – S. cerevisiae, multiplex flow cytometry, primary screen (AID 1867;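 active means GFP response, as percent of the DMSO control, above the screen-wide mean plus 3 SD, about 139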;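 further: median GFP channel fluorescence of barcode-gated MEP2-GFP cells measured by flow cytometry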). The following applies: S. cerevisiae MEP2-GFP strain, 3 h, at 10 µM, stronger effect = higher value, 100% means same as DMSO wells.
Test [3] can be described thus: TOR pathway RTG branch CIT2 reporter changes – S. cerevisiae, GFP fusion, multiplex flow cytometry, primary screen (AID 1870;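 active means percent response above a set limit, the screen-wide mean plus 3 SD, cut at about 130% in these data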;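 further: barcoded CIT2-GFP strain pooled with four other GFP strains with rapamycin as positive control; median GFP fluorescence per well over plate mean of DMSO wells so 100% = DMSO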). The following applies: S. cerevisiae CIT2-GFP expression, 3 h, at 10 µM, stronger effect = higher value.
The nature of test [4]: TOR pathway LAP4-GFP level changes – S. cerevisiae, multiplex flow cytometry, primary screen (AID 1873;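 active means GFP signal, as percent of the solvent control, above the screen mean plus 3 SD, about 149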). The following applies: S. cerevisiae LAP4-GFP expression, 3 h, at 10 µM, stronger effect = higher value.
The nature of test [5]: yeast AGP1-GFP level changes, GLN3 branch – cell-based, multiplex flow cytometry, S. cerevisiae, primary screen (AID 1887;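 active means GFP signal above the screen-wide mean plus 3 SD, that is over about 124.5% of the solvent control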;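 further: AGP1-GFP fusion strain of S. cerevisiae within a five-strain barcoded multiplex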). The settings on record: 3 h, at 10 µM, stronger effect = higher value.
Test [6] is described as follows: reduced mouse 2C T cell binding to pMHC/ICAM-1 vesicles – MLPCN validation set, flow cytometry, LFA-1/ICAM-1 modulator project, pilot screen (AID 2523;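 active means response below a set limit, under 55% cells CD8-positive and vesicle-bound, and CD8 cells' 90th-percentile brightness under 279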;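 on vesicle binding response: mean PE anti-B7-1 fluorescence of CD8+ cells relative to row control; 100% = QL9-loaded vesicles with DMSO vehicle in the same plate row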). The following applies: 2C mouse CD8+ T cells, at 7 µM, stronger effect = lower value; double positive events: measured here: CD8+/vesicle+ event percentage.
The target in test [7] is Integrin beta-1 (Homo sapiens) + Integrin alpha-4 (Homo sapiens) (UniProt P13612+P05556). Kind of test: alpha4beta1 integrin LIBS antibody binding reduction – U937 cells, HUTS-21 mAb, flow cytometry, validation set, VLA-4 allosteric modulator project, pilot screen (AID 2674;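 active means inhibition above 50%, about 3 SD of the validation set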;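 further: antibody binding induced by the VLA-4 ligand LDV present at three times its Kd; 0% = LDV ligand with antibody and no compound and 100% = antibody without LDV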). The following applies: HUTS-21 LIBS mAb binding, at 6.7 µM, stronger effect = higher value, binding induced by LDV ligand.
Integrin beta-1 (Homo sapiens) + Integrin alpha-4 (Homo sapiens), sequence (P05556 whole entry, looked up): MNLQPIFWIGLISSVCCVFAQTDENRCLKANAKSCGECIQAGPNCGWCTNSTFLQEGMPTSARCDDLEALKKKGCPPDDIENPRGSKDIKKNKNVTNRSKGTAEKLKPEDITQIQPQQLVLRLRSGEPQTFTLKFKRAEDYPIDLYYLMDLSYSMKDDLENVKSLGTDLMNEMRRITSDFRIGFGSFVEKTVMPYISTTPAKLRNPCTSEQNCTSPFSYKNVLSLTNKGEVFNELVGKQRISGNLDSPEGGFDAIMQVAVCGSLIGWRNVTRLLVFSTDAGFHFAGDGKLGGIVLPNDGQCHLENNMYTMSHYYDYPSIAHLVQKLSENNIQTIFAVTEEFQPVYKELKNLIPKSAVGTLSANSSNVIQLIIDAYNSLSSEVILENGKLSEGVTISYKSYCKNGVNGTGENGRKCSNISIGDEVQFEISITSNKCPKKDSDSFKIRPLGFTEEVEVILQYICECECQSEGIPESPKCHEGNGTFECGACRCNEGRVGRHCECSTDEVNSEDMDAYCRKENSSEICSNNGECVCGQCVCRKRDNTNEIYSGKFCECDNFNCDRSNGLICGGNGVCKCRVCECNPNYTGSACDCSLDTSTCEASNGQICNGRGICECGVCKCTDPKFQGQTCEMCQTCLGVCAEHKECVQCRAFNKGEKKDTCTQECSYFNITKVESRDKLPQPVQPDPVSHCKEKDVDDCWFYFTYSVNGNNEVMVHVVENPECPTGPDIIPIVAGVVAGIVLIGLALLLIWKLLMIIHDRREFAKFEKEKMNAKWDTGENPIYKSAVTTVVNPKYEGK
Integrin beta-1 (Homo sapiens) + Integrin alpha-4 (Homo sapiens), sequence (P13612 whole entry, looked up): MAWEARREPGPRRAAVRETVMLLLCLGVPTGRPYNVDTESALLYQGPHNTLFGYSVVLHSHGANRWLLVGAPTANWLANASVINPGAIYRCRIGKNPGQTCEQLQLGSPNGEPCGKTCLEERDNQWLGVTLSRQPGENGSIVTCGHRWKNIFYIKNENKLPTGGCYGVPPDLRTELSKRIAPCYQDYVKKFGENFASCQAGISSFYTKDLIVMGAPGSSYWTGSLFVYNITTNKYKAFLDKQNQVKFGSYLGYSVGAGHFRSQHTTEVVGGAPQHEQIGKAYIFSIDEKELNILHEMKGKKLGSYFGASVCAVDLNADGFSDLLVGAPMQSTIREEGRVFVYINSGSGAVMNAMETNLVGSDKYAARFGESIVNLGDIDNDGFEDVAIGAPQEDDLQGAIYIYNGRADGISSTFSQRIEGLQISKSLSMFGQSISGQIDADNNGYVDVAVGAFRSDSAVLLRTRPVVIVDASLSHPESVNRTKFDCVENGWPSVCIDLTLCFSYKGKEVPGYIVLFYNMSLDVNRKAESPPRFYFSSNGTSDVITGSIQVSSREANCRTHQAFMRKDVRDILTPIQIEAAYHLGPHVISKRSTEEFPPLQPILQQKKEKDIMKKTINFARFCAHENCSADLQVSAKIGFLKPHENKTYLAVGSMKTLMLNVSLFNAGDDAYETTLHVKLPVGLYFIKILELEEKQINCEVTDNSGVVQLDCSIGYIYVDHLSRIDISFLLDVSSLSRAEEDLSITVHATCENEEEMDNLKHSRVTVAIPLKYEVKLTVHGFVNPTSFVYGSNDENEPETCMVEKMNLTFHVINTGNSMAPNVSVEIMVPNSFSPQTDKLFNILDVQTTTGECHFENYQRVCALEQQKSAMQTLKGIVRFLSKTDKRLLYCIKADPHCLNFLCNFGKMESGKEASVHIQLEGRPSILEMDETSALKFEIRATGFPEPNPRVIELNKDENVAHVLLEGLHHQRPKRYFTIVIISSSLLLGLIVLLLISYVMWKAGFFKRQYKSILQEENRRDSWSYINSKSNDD

Test [8] is described as follows: calorie-restriction mimetic ROS inhibitors, yeast – validation compound set, pilot screen (AID 2706;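 active means superoxide response below 65% of plate, a cut near 3 SD across the whole screen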;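 further: yeast exposed to compound for one week at 30 degrees C before staining; 100% = mean of all compound wells on the same plate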). The settings on record: S. cerevisiae aging, superoxide DHE fluorescence; at 10 µM, stronger effect = lower value.
For test [9], the target named is Beta-adrenergic receptor kinase 1 (Homo sapiens) (UniProt P25098). Kind of test: GRK2 binders displacing RNA aptamer, biochemical, validation, human GRK2, bead flow cytometry (AID 488806;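 active means aptamer binding inhibition above 30%, about 3 SD of noise from non-fluorescent compounds; inactive means inhibition at or below 30%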). The following applies: bead-bound GRK2, FAM-aptamer displacement, at 10 µM, stronger effect = higher value.
Beta-adrenergic receptor kinase 1 (Homo sapiens), sequence (P25098 whole entry, looked up): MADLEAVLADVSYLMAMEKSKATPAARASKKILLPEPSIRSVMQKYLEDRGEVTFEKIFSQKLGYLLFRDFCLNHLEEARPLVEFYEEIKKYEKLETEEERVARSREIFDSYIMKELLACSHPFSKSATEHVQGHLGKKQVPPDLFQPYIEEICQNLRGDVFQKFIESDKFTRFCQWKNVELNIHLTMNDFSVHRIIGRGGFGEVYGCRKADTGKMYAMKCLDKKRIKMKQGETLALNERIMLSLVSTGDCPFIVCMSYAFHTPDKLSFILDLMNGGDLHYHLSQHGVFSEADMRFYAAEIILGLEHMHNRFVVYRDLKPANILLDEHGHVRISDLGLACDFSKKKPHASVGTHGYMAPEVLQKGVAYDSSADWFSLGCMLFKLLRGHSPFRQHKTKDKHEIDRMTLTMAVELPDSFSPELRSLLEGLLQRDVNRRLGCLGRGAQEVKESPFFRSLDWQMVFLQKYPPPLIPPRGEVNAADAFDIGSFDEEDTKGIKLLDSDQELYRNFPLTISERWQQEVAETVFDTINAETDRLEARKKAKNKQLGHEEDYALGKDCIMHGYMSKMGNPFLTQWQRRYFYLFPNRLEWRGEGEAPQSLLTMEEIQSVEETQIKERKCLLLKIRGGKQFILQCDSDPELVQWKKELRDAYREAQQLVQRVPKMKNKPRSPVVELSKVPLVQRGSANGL
Test [10] concerns the target AP-2 complex subunit beta (Homo sapiens) (UniProt P63010). The test is described as follows: beta-arrestin/AP2 interaction blockers – biochemical, validation set, GST-AP2 beads, flow cytometry, pilot screen (AID 504541;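 active means inhibition above 54%, about 3 SD of non-fluorescent compounds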;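 further: AP2 carries R879A mutation and is captured from E. coli lysate; bead-bound FITC arrestin peptide fluorescence measuring arrestin peptide binding to AP2; 0% = DMSO wells and 100% = excess unlabeled arrestin peptide control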). The settings on record: FITC arrestin peptide, at 10 µM, stronger effect = higher value, AP2 beta2 appendage fragment, R879A mutant.
Test [11] in a line: cytosolic pH regulators acting via V-ATPase – S. cerevisiae, pHLuorin, HTS validation (AID 504600; in the data active means response above about 15%;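 further: plate controls were DMSO for no effect and reference compound for full effect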). The settings on record: V-ATPase proton transport, at 10 µM, stronger effect = higher value.
The test system of test [12] is anti-desmoglein-3 scFv antibody binding to human DSG3. Kind of test: blockers of pathogenic pemphigus antibody–desmoglein-3 binding – biochemical, validation compound set, bead-based, flow cytometry, pilot screen (AID 588368;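 active means binding below the plate cutoff, the plate median minus 3 SD, with a reading above zero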;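 further: signal is the median channel fluorescence of bead-bound GFP antibody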). The settings on record: Protein G beads, DSG3-Fc, scFv-GFP binding, at 10 µM, stronger effect = lower value.
Test [13] in a line: Nile Red efflux blockade in pump-expressing yeast – validation compound set, multiplex, phenotypic, pilot screen (AID 588506;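 active means efflux inhibition above 0.42, the validation set average plus 4 SD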;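 further: Nile Red retained in cells so higher fluorescence means more efflux inhibition; 0 = negative control wells and 1 = enniatin B 25 µM full block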). The following applies: S. cerevisiae pump-expressing triplex, Nile Red efflux flow cytometry; at 10 µM; stronger effect = higher value; the pumps come from Candida albicans.
The target in test [14] is ATP-binding cassette sub-family B member 6 (Homo sapiens) (UniProt Q9NP58). The test is described as follows: blockers of ABCB6-driven porphyrin uptake – K562-ABCB6 cells, flow cytometry, validation set, pilot screen (AID 588550;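 active means inhibition above the screen-wide mean plus 3 SD, about 51%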;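 further: 0% = DMSO wells and 100% = benzethonium chloride 70 µM positive control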). The settings on record: K562-ABCB6 porphyrin accumulation, 1 h, at 10 µM, stronger effect = higher value.
ATP-binding cassette sub-family B member 6 (Homo sapiens), sequence (Q9NP58 whole entry, looked up): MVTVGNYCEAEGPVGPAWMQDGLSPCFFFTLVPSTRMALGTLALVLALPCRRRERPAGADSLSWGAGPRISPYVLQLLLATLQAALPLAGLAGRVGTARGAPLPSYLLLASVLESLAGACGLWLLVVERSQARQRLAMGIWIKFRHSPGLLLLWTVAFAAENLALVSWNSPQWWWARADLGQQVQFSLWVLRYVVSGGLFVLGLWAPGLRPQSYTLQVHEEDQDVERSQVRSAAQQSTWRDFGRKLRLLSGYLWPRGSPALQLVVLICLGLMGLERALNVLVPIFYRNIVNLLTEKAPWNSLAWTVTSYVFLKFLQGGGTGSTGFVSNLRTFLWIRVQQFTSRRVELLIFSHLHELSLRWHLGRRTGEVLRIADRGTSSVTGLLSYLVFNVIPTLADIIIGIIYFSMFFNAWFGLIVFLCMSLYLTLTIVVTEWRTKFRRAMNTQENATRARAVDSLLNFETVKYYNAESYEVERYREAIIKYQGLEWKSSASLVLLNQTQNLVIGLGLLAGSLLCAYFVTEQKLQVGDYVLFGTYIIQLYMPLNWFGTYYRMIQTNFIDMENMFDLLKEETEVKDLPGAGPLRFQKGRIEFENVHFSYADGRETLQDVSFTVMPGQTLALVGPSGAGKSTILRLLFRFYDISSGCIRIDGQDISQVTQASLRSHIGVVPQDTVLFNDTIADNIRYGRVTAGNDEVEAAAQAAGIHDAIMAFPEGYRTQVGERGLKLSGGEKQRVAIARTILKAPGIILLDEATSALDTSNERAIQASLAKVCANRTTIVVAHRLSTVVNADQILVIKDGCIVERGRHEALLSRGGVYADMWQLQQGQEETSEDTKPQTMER
The nature of test [15]: AML differentiation inducers, ER-HoxA9 marrow cells – cell-based, GFP/MAC1 double positive, flow cytometry, validation set, primary screen (AID 588685;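 active means differentiation response of at least 50%, scaled between solvent and reference control, from cells with both markers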;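 further: compound exposure lasts four days before antibody staining and flow analysis; 0% = DMSO wells and 100% = 5 µM fulvestrant positive control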). The following applies: stronger effect = higher value, normalized: vehicle 0, fulvestrant 100.

Each structure is given as a SMILES string. Records with an inconclusive call do not appear. Activity calls are given as the source filed them. Unless noted, no stated cut-off is given here; in the data, active means percent of DMSO control GFP below about 86%; inactive means the rest, inconclusive results apart.

AP-2 complex subunit beta (Homo sapiens), sequence (P63010 whole entry, looked up, the tested form may be a part, one chain of several): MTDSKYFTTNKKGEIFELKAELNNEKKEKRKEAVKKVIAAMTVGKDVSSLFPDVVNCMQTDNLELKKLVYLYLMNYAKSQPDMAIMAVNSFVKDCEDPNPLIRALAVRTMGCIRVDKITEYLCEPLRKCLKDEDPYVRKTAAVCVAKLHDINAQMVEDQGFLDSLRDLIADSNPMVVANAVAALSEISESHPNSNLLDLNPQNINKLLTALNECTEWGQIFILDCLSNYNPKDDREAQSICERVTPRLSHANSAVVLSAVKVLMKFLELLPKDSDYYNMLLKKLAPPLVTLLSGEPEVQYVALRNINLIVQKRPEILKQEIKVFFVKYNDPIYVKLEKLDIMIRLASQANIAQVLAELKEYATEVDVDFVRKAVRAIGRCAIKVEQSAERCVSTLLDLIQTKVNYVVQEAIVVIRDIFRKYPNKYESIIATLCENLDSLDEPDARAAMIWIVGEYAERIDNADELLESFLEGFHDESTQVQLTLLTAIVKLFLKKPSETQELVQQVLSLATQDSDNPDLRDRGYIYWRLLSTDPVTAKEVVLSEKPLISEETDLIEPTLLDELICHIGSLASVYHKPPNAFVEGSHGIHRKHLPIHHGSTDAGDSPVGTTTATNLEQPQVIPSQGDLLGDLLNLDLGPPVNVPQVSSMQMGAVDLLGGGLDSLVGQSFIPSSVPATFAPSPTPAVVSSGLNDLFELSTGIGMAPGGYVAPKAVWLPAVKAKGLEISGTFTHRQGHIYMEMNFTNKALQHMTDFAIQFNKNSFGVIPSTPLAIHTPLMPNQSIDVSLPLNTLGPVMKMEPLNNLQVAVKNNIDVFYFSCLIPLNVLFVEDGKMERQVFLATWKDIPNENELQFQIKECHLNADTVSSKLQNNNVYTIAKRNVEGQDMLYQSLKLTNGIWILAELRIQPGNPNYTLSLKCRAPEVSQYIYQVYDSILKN

As for `CCCC1O[C@@H]2C[C@H]3[C@@H]4CCC5=CC(=O)C=C[C@]5(C)[C@H]4[C@@H](O)C[C@]3(C)[C@]2(C(=O)CO)O1` (stereo not given in full), the percent of DMSO control GFP in [1] was 100% (inactive). Further, the results for the GFP response vs DMSO in [2] and in [4] were 108% (inactive) and 100% (inactive), respectively. The percent response of DMSO control in test [3] was 108% (inactive). Moreover, in test [5], the GFP response, % of DMSO was 106% (inactive). Further, the double positive events in [6] is 58.8%. The vesicle binding response in test [6] was 217% (inactive). The inhibition in [7] was 4.42% (inactive); in [10], 42.5% (inactive); in test [14] it was 0% (inactive). Further, in test [8], the superoxide response (% of plate) was 103% (inactive). Besides, the aptamer binding inhibition in [9] is 4% (inactive). The response in test [11] was -0.18% (inactive). Moreover, the binding (% of control) in [12] was 104% (inactive). Further, in test [13], the efflux inhibition (fraction of control) is 0.1 (inactive). The differentiation response in test [15] was 6.26% (inactive).

On to `CC[C@]1(O)C[C@@H]2CN(CCc3c([nH]c4ccccc34)[C@@](C(=O)OC)(c3cc4c(cc3OC)N(C)[C@H]3[C@@](O)(C(=O)OC)[C@H](OC(C)=O)[C@]5(CC)C=CCN6CC[C@]43[C@@H]65)C2)C1`, for which, in [1], the percent of DMSO control GFP is 102% (inactive). Also, the results for the GFP response vs DMSO in [2] and in test [4] were 101% (inactive) and 92.3% (inactive), respectively. For the same compound, the percent response of DMSO control in [3] was 101% (inactive). Besides, the GFP response, % of DMSO in test [5] was 99% (inactive). The double positive events in [6] stood at 55.4%. Also, the vesicle binding response in [6] was 153% (inactive). For the same compound, the inhibition was 23.1% (inactive) in test [7], -7.9% (inactive) in test [10] and 8% (inactive) in test [14]. Further, the superoxide response (% of plate) in test [8] is 86.7% (inactive). Moreover, the aptamer binding inhibition in [9] is -13% (inactive). Besides, the response in test [11] was 1.26% (inactive). Besides, the binding (% of control) in [12] was 111% (inactive). For the same compound, in test [13], the efflux inhibition (fraction of control) is 0.59 (active). In test [15], the differentiation response is 3.03% (inactive).

`CCOC(=O)c1ccc2[nH]c(C)c(CCC(C)=O)c(=O)c2c1`: the percent of DMSO control GFP in [1] is 102% (inactive). For the same compound, the figures for the GFP response vs DMSO in test [2] and in test [4] were 98.9% (inactive) and 88.3% (inactive), respectively. Also, the percent response of DMSO control in test [3] is 109% (inactive). Besides, the GFP response, % of DMSO in test [5] is 97.9% (inactive). In [6], this compound displayed a double positive events of 57.1%. In addition, in [6], the vesicle binding response is 228% (inactive). Moreover, the inhibition is 0.69% (inactive) in test [7], 1.85% (inactive) in test [10] and 6% (inactive) in test [14]. Besides, in test [8], the superoxide response (% of plate) is 91.5% (inactive). The aptamer binding inhibition in test [9] is 1% (inactive). In [11], the response was 6.01% (inactive). Also, the binding (% of control) in test [12] was 108% (inactive). The efflux inhibition (fraction of control) in test [13] is -0.12 (inactive). Moreover, the differentiation response in [15] is -11.5% (inactive).

In the case of `Nc1cccc2c1nnn2C1OC(CO)C(O)C(O)C1O` (stereo not given), the percent of DMSO control GFP in test [1] is 104% (inactive). In addition, the results for the GFP response vs DMSO in test [2] and in test [4] were 94.8% (inactive) and 85.3% (inactive), respectively. The percent response of DMSO control in [3] was 102% (inactive). Also, the GFP response, % of DMSO in [5] is 102% (inactive). Moreover, in test [6], the double positive events came out at 58%. The vesicle binding response in [6] is 192% (inactive). The inhibition is -3.97% (inactive) in [7], -6.04% (inactive) in [10] and 4% (inactive) in test [14]. Besides, in [8], the superoxide response (% of plate) was 82.8% (inactive). For the same compound, in test [9], the aptamer binding inhibition was 0% (inactive). Also, in test [11], the response was 4.02% (inactive). Moreover, in test [12], the binding (% of control) was 105% (inactive). In addition, the efflux inhibition (fraction of control) in [13] is -0.05 (inactive). For the same compound, in [15], the differentiation response is -18% (inactive).

Take `Cc1nc2sccn2c(=O)c1CCN1CCC(=C(c2ccc(F)cc2)c2ccc(F)cc2)CC1`: in [1], the percent of DMSO control GFP is 101% (inactive). Moreover, the figures for the GFP response vs DMSO in test [2] and in test [4] were 98.6% (inactive) and 121% (inactive), respectively. The percent response of DMSO control in test [3] was 105% (inactive). Also, in [5], the GFP response, % of DMSO was 121% (inactive). Also, the double positive events in test [6] worked out at 61.2%. Also, in test [6], the vesicle binding response was 217% (inactive). Moreover, the inhibition was 2.29% (inactive) in test [7], -0.42% (inactive) in test [10] and 2% (inactive) in [14]. Besides, the superoxide response (% of plate) in test [8] is 86.3% (inactive). Moreover, the aptamer binding inhibition in [9] is -2% (inactive). Besides, in test [11], the response was -6.88% (inactive). The binding (% of control) in [12] is 109% (inactive). For the same compound, the efflux inhibition (fraction of control) in test [13] was 0.08 (inactive). Also, the differentiation response in [15] was -4% (inactive).

For orientation: inhibition means the relative decrease from the control value, in per cent.
